Screens: PubChem BioAssay, several laboratories
Rows were chosen to be rich in hits. Some 1.6% of all compounds tested hit in one or more screens of this group.
NALP1 inh: NALP1 inflammasome inhibitors in reconstituted yeast, colorimetric, S. cerevisiae, triplicate retest | S. cerevisiae NALP1/ASC/caspase-1 growth, X-gal OD620, 72 h | inhibition, % at 10 µM | actives 0.61% (n = 280,000) | AID 2071, 2009; in the data active = inhibition mostly above about 24%, no sharp cut-off; inactive = mostly below about 32%
PolyA inh: polyadenylation inhibitors in yeast reporter cells, primary screen, luminescence, S. cerevisiae; AID 1875, 2009; S. cerevisiae SKY197-pL101 polyadenylation reporter, beta-gal luminescence; efflux-impaired pdr1/pdr3 knockout yeast; score 100 = 6 SD above DMSO; activity score, % at 12 µM; actives 0.02% (n = 300,000);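 active = lowest replicate activity score at least 50, where 100 means six control SD above control mean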;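 also: yeast exposed to compound for 9 h at 30 °C; higher score means more reporter readthrough which indicates perturbed polyadenylation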
HTR5A inv ag: HTR5A inverse agonists in luminescence cell assay, primary screen, counter-screen for OPRM1-OPRD1 heterodimer inverse agonist project, full-deck HTS. AID 504634, 2011. actives 0.083% (n = 340,000). HTR5A cell line, inverse agonism. inhibition, % at 9.3 µM; in the data active = inhibition mostly above about 23%, no sharp cut-off; inactive = mostly below about 18%;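 also: 0% = cells with DMSO and 100% = no-cell wells with DMSO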
Target sequence (P47898 whole entry, looked up): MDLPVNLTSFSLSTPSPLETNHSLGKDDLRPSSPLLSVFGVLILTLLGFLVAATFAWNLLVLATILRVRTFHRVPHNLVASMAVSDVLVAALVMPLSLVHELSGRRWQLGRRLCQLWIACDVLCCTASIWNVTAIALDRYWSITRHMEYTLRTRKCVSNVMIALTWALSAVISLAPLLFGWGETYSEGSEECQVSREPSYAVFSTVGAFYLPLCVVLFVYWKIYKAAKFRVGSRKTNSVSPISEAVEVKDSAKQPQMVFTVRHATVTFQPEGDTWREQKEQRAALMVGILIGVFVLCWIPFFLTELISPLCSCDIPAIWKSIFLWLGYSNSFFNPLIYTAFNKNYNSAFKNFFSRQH
MOR-DOR ag: agonists of OPRM1-OPRD1 heterodimerization, primary screen, cell-based, luminescence; activation, % at 9.3 µM; cells; actives 0.3% (n = 340,000); AID 504326, 2011; in the data active = activation above about 18%;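 also: 0% = vehicle-treated cells and 100% = reference agonist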
HTR5A ag: HTR5A agonists in luminescence cell assay, primary screen, counter-screen for OPRM1-OPRD1 heterodimer agonist project, full-deck HTS | 5-hydroxytryptamine receptor 5A (Homo sapiens), P47898 | cell-based | activation, % at 9.3 µM | actives 0.61% (n = 340,000) | AID 504692, 2011; in the data active = activation mostly above about 9.5%, no sharp cut-off; inactive = mostly below about 7.6%;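 also: 0% = cells with vehicle only and 100% = reference agonist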
MOR-DOR inv ag: inverse agonists of MOR-DOR heterodimerization, primary screen, cell-based, luminescence; inhibition, % at 9.3 µM; cell-based MOR-DOR heterodimer luminescence, inverse agonism; actives 0.21% (n = 340,000); Mu-type opioid receptor (Homo sapiens) + Delta-type opioid receptor (Homo sapiens), …; in the data active = inhibition above about 22%, passing the limit was not always enough;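 also: 0% = cells with DMSO and 100% = wells without cells with DMSO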
* = called active by the depositor; x = no result given.

SMILES	NALP1 inh	PolyA inh	HTR5A inv ag	MOR-DOR ag	HTR5A ag	MOR-DOR inv ag
COc1ccc2ccccc2c1/C=N/NC(=O)c1sc(N)c(C#N)c1C	4	-1	-39	24*	8	-129
CSc1nc2c(c(=O)n1-c1ccc(F)cc1)SCC2	-3	-6	0	-2	4	14
Cc1cc(C)n2nc(NCc3cccc(Br)c3)nc2n1	-13	-7	-36	1	12*	-3
CN(C)CCN1C(=O)C(=O)/C(=C(/O)c2ccc(OCc3ccccc3)cc2)C1c1ccncc1 (stereo unspecified)	35*	-1	1	-2	4	10
c1ccc(COc2ccc3nocc3c2)cc1	x	4	-12	6	5	-31
CN(C)CCN1C(=O)C2C(C(=O)Nc3cc(Cl)cc(Cl)c3)C3C=CC2(O3)C1C(=O)NC1CCCCC1 (stereo unspecified)	6	2	-2	1	1	-8
Cc1c(CC(=O)N2CCN(C(=O)C3COc4ccccc4O3)CC2)c(=O)oc2cc(O)ccc12 (stereo unspecified)	7	-16	1	-2	-1	10
COc1cccc2c1C(=O)C=C(C)C2=O	96*	-27	-1	1	0	-8
CC1(C)CC(=O)c2cc(C(=O)Nn3cnnc3)c(=O)n(-c3ccccc3)c2C1	-1	3	14	-2	-6	12
CCOC(=O)n1c(SCC(N)=O)nc2ccccc21	26*	6	-8	-1	1	6
O=C(COc1cc(F)ccc1[N+](=O)[O-])NCC1CCCO1 (stereo unspecified)	x	x	7	-3	-2	10
C1CCC(OCCN2CCN(CCOC3CCCCC3)CC2)CC1	39*	20	20	0	-1	1
COc1ccc(S(=O)(=O)NCCOc2ccccc2)cc1C	50*	-9	-28	1	6	-6
Cc1[nH]c2ccccc2c1C(=O)NS(=O)(=O)Nc1ccc(Cl)cc1	-13	16	8	-1	-3	5
O=C(CCNC(=O)c1ccco1)Nc1ccc(Cl)cc1	-13	-1	0	0	0	1
CCC(C(=O)NC1CCCC1)n1c2ccccc2c2nc(=O)cc(C)n21 (stereo unspecified)	x	x	-4	-2	1	10
CN(C(=O)c1cccc(NC(=O)c2cccs2)c1)c1ccccc1	19	-15	12	0	11*	1
CC1CC(C)CN(C(=O)CSc2nc(Cc3cccs3)nc3ccccc23)C1 (stereo unspecified)	33	-3	-12	0	12*	1
Brc1ccc2c(c1)C(c1cccs1)=NNC(c1cccnc1)=N2	-1	-11	0	3	-3	-13
O=C(Cc1ccc(Cl)cc1)Oc1cccc2cccnc12	78*	x	11	-3	7	15
CCOC(=O)CNS(=O)(=O)c1ccc(S(=O)(=O)NC2CC2)cc1	6	0	3	-2	-1	11
COc1ccc(-c2noc(CNC(=O)CCN3C(=O)[C@H]4CC=CC[C@H]4C3=O)n2)cc1	-2	-5	-30	-1	3	6
O=C(Nc1ccccc1C(=O)Nc1ccccn1)c1cc(F)c(F)cc1Cl	3	4	-5	-1	-2	6
O=C(c1cnccn1)N(Cc1cccs1)C1(C(=O)NC2CCCCC2)CCCCC1	30	-6	-10	4	-1	-21
COc1cc(C)nc(NS(=O)(=O)c2ccccc2Cl)n1	39*	14	2	0	-1	-2
SMILES	NALP1 inh	PolyA inh	HTR5A inv ag	MOR-DOR ag	HTR5A ag	MOR-DOR inv ag
CN(C)S(=O)(=O)Nc1ccc2c(c1)Cc1ccccc1-2	7	15	13	-1	-1	7
O=[N+]([O-])c1ccccc1/C=C/CN1CCN(Cc2ccc3c(c2)OCO3)CC1	27	-8	5	0	-1	0
CCOC(=O)c1sc(NC(=O)c2ccc(S(=O)(=O)N(CC)CC)cc2)nc1C	33	-5	-7	-1	-1	6
Cc1ccc(S(=O)(=O)N2CCC(c3nc4c(nnn4Cc4ccccc4)c(=O)[nH]3)CC2)cc1	11	-20	x	x	x	x
COc1ccc(C(=O)Cc2cc3cccc(OC)c3oc2=O)cc1	20	-1	-8	-1	2	6
COc1ccc(OC)c(Nc2nc(NCCO)c3ccccc3n2)c1	20	67*	2	3	-1	-15
CC(C)C1NC(=S)N(Cc2ccccc2)C1=O (stereo unspecified)	-9	-3	9	-1	-2	9
O=c1[nH]c(CN2CCOCC2)nc2ccccc12	24*	8	-6	-2	3	11
COc1ccc(CN(C(C)=O)c2ccccc2C(=O)O)cc1	-8	12	6	-1	-2	4
COc1ccc(CNC(=O)c2nc(S(=O)(=O)Cc3ccccc3)ncc2Cl)cc1	3	-12	-8	-5	-6	24
CC(C)NC(=S)N/N=C1\CCCc2ccccc21	11	-19	-29	3	11*	-14
COc1ccccc1-c1cn[nH]c1-c1ccc(OCc2ccccc2)cc1O	x	-11	-38	11	12*	-58
CN(C)c1ccc(NC(=O)c2cccc(N3C(=O)CCC3=O)c2)cc1	40*	1	-16	3	0	-18
COc1ccccc1N1CCN(CCCCOc2cccc3ccccc23)CC1	54*	-1	-35	5	-1	-28
Cc1cc(Nc2cccc(F)c2)nc(NCc2ccccc2)n1	72*	-5	-9	7	-1	-35
OC(COc1ccc2ccccc2c1)CN1CCN(c2ccc(F)cc2)CC1 (stereo unspecified)	44*	7	-8	1	3	-3
O=C(CNS(=O)(=O)c1ccc(Cl)c(C(F)(F)F)c1)NC1CCCCC1	x	x	-18	0	9	-1
C[C@H](NC(=O)CCC1CCC(=O)N1)c1ccccc1 (stereo partly specified)	x	8	-25	-4	-2	21
COc1ccc(N2CCN(Cc3nc(N)nc(Nc4ccccc4OC)n3)CC2)cc1	2	-27	-1	0	-3	0
COc1cc(OC)cc(C(=O)Nc2ccc(Nc3ccccc3)cc2)c1	18	-7	6	-1	-2	5
